Results taken from the supplement of paper PMC10849652.
Targets with a hit are over-represented here; the source holds about 7,900 in all. About 0.6% of all pairs of compound and target were hits.

Experiments:
Experiment in all cases: log2 fold change, soluble protein after heating vs DMSO (PISA); higher = thermal stabilisation; K562 cells, 10 uM, 30 min; active = over 0.2 and 3.5 SD of the protein, either way, in both replicates (recomputed)
[1] = compound: C1COCCN1CCN2C3=CC=CC=C3N=C2NC(=O)C4=CC(=CC=C4)[N+](=O)[O-] [IRAK-1-4 Inhibitor I]
Method in brief: (§1)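 K562 cells (2×10^6 cells/mL) were treated with 10 μM compound for 30 min, and aliquots were heated for 3 min over 48°C-58°C. Pooled aliquots were extracted in PBS with 0.5% NP-40 at 4°C, and the supernatant after 21,000xg for 90 min was measured by TMTpro 16plex LC-MS/MS with channel sums equalised. Reported thermal stability, relative to control samples and from duplicates, is a log2 fold change.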

[2] = compound: C=CC(=O)N1CCC[C@@H](n2nc(-c3ccc(Oc4ccccc4)cc3)c3c(N)ncnc32)C1 [ibrutinib]
Method in brief: as §1

[3] = compound: CC(=O)c1cnc2ccc(-c3cc(Cl)c(O)c(Cl)c3)nc2c1N[C@H]1CC[C@H](CN(C)C)CC1
Method in brief: as §1

[4] = compound: CC(C)(C)Cn1c(N)nc2ccc(-c3[nH]c(C(C)(C)C)nc3-c3ccc(F)cc3)nc21 [ralimetinib]
Method in brief: as §1

[5] = compound: CC(C)(O)CC(=O)NCCn1ccc2ncnc(Nc3ccc(Oc4cccc(C(F)(F)F)c4)c(Cl)c3)c21
Method in brief: as §1

[6] = compound: CC(C)C1=C2N=C(C=C(N2N=C1)NCC3=CC=CC=C3)NCCCCCCN
Method in brief: as §1

[7] = compound: CC(C)C[C@@H](C=O)NC(=O)[C@H](CC(C)C)NC(=O)[C@H](CC(C)C)NC(=O)OCc1ccccc1
Method in brief: as §1

[8] = compound: CC(C)N(C[C@H]1O[C@@H](n2cnc3c(N)ncnc32)[C@H](O)[C@@H]1O)[C@H]1C[C@@H](CCc2nc3cc(C(C)(C)C)ccc3[nH]2)C1 [pinometostat]
Method in brief: as §1

[9] = compound: CC1=C(C(CC(=O)N1)C2=CC=C(C=C2)C(F)(F)F)C(=O)NC3=C(C=C4C(=C3)C=NN4)F
Method in brief: as §1

[10] = compound: CC1=C(C2=C(C=C1)C(=O)C3=CC=CC=C3N2CCCN)C
Method in brief: as §1

[11] = compound: CC1=C(C=C(C=C1)NC(=O)C2=CC(=CC=C2)C(C)(C)C#N)NC3=CC4=C(C=C3)N=CN(C4=O)C
Method in brief: as §1

[12] = compound: CC1=C(C=C(C=C1)NC(=O)C2=CC(=CC=C2)N(C)C)NC(=O)C3=CC=C(C=C3)O
Method in brief: as §1

[13] = compound: CC1=CC=C(C=C1)SC2=C3C=C(SC3=CN=C2)C(=O)N
Method in brief: as §1

[14] = compound: CC1=NC(=CC=C1)C2=C(N=C(N2)C(C)(C)C)C3=CC4=NC=CN=C4C=C3
Method in brief: as §1

[15] = compound: CCCCN(Cc1ccc(C(=O)NO)cc1)C(=O)Nc1ccccc1 [Nexturastat A]
Method in brief: as §1

[16] = compound: CCCS(=O)(=O)Nc1ccc(F)c(C(=O)c2c[nH]c3ncc(-c4ccc(Cl)cc4)cc23)c1F [vemurafenib]
Method in brief: as §1

[17] = compound: CCCS(=O)(=O)Nc1ccc(F)c(C(=O)c2c[nH]c3ncc(Cl)cc23)c1F
Method in brief: as §1

[18] = compound: CCCc1cc(C)[nH]c(=O)c1CNC(=O)c1cc(-c2ccnc(N3CCN(C)CC3)c2)cc2c1cnn2C(C)C
Method in brief: as §1

[19] = compound: CCN(CC)Cc1ccc2cc(COC(=O)Nc3ccc(C(=O)NO)cc3)ccc2c1 [givinostat]
Method in brief: as §1

[20] = compound: CCN(CCCOc1ccc2c(Nc3cc(CC(=O)Nc4cccc(F)c4)[nH]n3)ncnc2c1)CCOP(=O)(O)O [barasertib]
Method in brief: as §1

Measured: log2 fold change

ANP32E (UniProt Q9BTT0)
inactive: [1] 0.016 | [2] 0.019 | [3] -0.128 | [4] -0.035 | [5] -0.067 | [6] -0.181 | [7] -0.036 | [8] 0.028 | [9] 0.082 | [10] -0.214 | [11] 0.041 | [12] -0.098 | [13] 0.091 | [14] -0.02 | [15] -0.11 | [16] 0.091 | [17] 0.035 | [18] -0.001 | [19] 0.112 | [20] 0.076

ACP1 isoform 2 (UniProt P24666)
UniProt P24666, sequence (P24666 whole entry, looked up): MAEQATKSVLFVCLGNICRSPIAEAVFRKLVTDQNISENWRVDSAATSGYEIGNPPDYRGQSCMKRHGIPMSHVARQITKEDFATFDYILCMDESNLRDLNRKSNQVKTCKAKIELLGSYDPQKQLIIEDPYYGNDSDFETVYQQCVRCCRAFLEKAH
inactive: [1] -0.082 | [2] -0.028 | [3] -0.013 | [4] 0.009 | [6] -0.109 | [7] -0.039 | [8] 0.073 | [9] -0.061 | [11] 0.008 | [12] -0.013 | [13] 0.025 | [14] -0.008 | [15] 0.08 | [16] 0.031 | [17] 0.026 | [18] 0.043 | [19] 0.058 | [20] 0.074
active: [5] -0.264 | [10] -0.296

AP2A2 isoform 2 (UniProt O94973)
UniProt O94973, sequence (O94973 whole entry, looked up): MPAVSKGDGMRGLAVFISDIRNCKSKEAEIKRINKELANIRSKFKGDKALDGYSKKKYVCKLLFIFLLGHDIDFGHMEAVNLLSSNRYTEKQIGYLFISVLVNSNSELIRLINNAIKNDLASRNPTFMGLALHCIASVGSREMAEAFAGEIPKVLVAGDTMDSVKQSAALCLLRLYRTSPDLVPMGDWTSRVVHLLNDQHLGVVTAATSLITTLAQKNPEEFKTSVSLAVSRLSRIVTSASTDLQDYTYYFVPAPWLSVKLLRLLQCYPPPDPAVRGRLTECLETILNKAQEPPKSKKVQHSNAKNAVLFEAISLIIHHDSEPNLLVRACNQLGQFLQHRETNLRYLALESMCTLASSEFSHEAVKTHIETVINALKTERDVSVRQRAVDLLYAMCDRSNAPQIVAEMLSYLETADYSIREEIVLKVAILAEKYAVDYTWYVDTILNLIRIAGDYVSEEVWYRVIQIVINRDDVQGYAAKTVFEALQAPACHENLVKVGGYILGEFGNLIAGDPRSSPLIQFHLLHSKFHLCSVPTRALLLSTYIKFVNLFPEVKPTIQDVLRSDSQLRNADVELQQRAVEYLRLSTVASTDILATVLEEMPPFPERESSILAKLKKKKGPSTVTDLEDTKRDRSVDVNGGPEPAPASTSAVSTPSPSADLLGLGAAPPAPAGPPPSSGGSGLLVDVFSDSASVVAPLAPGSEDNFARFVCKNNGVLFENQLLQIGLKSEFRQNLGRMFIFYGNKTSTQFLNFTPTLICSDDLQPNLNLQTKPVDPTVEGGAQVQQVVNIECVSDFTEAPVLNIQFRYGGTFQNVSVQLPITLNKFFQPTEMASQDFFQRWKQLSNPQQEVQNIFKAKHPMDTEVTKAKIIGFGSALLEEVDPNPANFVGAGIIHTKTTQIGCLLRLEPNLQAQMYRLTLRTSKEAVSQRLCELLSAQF
inactive: [1] -0.003 | [2] -0.015 | [3] 0.008 | [4] 0.006 | [5] 0.033 | [6] 0.019 | [7] 0.032 | [8] 0.025 | [9] -0.02 | [10] 0.107 | [11] 0.084 | [12] 0 | [13] 0.01 | [14] 0.049 | [15] 0.004 | [16] -0.008 | [17] 0.002 | [18] 0.038 | [19] 0.003 | [20] 0.002

AGPAT1 (UniProt Q99943)
UniProt Q99943, sequence (Q99943 whole entry, looked up): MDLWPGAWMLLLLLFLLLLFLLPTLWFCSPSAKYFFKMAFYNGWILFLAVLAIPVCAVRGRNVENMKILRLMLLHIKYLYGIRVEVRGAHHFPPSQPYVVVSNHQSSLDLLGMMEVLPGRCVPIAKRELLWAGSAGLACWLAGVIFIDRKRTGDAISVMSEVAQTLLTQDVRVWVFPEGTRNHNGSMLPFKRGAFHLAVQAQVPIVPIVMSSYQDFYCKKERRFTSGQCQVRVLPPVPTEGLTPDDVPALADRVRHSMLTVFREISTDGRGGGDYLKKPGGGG
inactive: [1] 0 | [2] -0.083 | [3] -0.051 | [4] 0.012 | [5] -0.109 | [6] 0.06 | [7] -0.005 | [8] 0.02 | [9] -0.006 | [10] -0.017 | [11] -0.037 | [12] -0.029 | [13] -0.014 | [14] -0.03 | [15] -0.052 | [16] 0.017 | [17] -0.004 | [18] 0.004 | [19] 0.005 | [20] 0.047

ARPP19 (UniProt P56211)
UniProt P56211, sequence (P56211 whole entry, looked up): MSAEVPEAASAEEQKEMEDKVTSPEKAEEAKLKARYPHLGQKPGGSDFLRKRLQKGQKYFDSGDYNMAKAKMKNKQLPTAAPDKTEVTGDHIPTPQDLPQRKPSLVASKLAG
inactive: [1] 0.052 | [2] -0.009 | [3] 0 | [4] 0.048 | [5] -0.051 | [6] 0.048 | [7] -0.071 | [8] -0.157 | [9] 0.069 | [10] -0.074 | [11] -0.012 | [12] 0.199 | [13] 0.057 | [14] 0.125 | [15] -0.04 | [16] 0.041 | [17] 0.043 | [18] -0.106 | [19] -0.003 | [20] -0.012

ARGLU1 (UniProt Q9NWB6)
UniProt Q9NWB6, sequence (Q9NWB6 whole entry, looked up): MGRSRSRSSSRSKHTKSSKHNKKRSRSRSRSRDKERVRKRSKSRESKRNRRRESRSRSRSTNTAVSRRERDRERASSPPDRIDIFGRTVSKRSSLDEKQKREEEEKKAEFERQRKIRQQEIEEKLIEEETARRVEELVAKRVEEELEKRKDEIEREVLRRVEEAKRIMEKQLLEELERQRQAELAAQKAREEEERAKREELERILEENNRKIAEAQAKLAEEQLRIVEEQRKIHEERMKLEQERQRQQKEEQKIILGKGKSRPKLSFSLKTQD
inactive: [1] -0.289 | [2] -0.019 | [4] -0.029 | [5] 0.15 | [6] 0.023 | [7] -0.001 | [8] 0.127 | [9] -0.019 | [10] 0.134 | [11] 0.046 | [12] 0.055 | [13] -0.136 | [14] -0.044 | [15] 0.147 | [16] 0.061 | [17] -0.045 | [18] -0.009 | [19] 0.001 | [20] -0.075
active: [3] -0.633

ACSL3 (UniProt O95573)
inactive: [1] 0 | [2] -0.001 | [3] -0.035 | [4] -0.009 | [5] -0.086 | [6] -0.025 | [7] -0.009 | [8] -0.004 | [9] 0.023 | [10] 0.035 | [11] 0.005 | [12] -0.051 | [13] 0.1 | [14] 0.029 | [15] 0.008 | [16] 0 | [17] 0.038 | [18] -0.016 | [19] 0.032 | [20] 0.039

ALDH18A1 (UniProt P54886)
UniProt P54886, sequence (P54886 whole entry, looked up): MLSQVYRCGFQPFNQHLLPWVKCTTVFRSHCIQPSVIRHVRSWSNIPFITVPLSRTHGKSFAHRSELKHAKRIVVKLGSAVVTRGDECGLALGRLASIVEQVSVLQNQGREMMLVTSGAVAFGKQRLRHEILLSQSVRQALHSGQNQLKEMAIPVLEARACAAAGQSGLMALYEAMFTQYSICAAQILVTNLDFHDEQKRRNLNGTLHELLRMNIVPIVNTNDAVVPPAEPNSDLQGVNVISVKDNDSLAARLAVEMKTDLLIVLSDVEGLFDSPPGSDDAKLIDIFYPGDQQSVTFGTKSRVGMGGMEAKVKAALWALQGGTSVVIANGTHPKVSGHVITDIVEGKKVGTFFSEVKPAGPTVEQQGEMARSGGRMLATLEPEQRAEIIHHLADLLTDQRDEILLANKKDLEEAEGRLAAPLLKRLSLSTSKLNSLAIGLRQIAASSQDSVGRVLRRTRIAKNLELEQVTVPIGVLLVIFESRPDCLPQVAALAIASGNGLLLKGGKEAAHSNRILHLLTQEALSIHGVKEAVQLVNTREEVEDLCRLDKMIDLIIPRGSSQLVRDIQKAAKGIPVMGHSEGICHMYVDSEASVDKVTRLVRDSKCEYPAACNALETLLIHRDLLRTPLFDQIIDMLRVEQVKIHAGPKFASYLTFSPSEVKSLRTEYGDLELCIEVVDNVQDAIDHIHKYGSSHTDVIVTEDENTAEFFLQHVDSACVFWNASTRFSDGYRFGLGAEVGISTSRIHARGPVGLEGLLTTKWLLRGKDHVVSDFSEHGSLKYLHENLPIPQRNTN
inactive: [1] 0 | [2] -0.098 | [3] 0 | [4] -0.057 | [6] -0.269 | [7] 0 | [8] -0.053 | [9] -0.059 | [10] 0.184 | [11] -0.179 | [12] 0.002 | [13] -0.04 | [14] 0.101 | [15] 0.035 | [16] 0.068 | [17] 0.057 | [18] -0.137 | [19] 0.141 | [20] 0.214
active: [5] -0.497

BID isoform 2 (UniProt P55957)
UniProt P55957, sequence (P55957 whole entry, looked up): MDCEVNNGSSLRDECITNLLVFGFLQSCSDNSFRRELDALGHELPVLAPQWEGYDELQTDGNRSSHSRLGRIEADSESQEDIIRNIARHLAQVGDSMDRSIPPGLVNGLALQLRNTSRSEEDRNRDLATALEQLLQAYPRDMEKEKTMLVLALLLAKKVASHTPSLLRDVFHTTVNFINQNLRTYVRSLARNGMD
inactive: [1] 0.052 | [2] 0.008 | [3] -0.039 | [4] -0.038 | [5] -0.053 | [6] 0.105 | [7] 0.012 | [8] -0.018 | [9] -0.047 | [10] 0.074 | [11] -0.054 | [12] -0.02 | [13] 0.029 | [14] 0.012 | [15] -0.056 | [16] 0.117 | [17] 0.001 | [18] 0.016 | [19] -0.001 | [20] -0.01

AP4S1 (UniProt Q9Y587)
UniProt Q9Y587, sequence (Q9Y587 whole entry, looked up): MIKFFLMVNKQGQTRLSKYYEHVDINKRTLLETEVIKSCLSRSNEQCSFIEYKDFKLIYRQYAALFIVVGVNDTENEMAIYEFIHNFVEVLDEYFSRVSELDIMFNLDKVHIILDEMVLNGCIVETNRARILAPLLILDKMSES
inactive: [1] -0.061 | [2] -0.12 | [3] 0.008 | [5] -0.079 | [6] 0 | [8] -0.145 | [9] 0.027 | [11] 0.033 | [13] -0.017 | [14] -0.007 | [15] -0.097 | [16] 0.107 | [17] 0.02 | [18] 0.102 | [19] 0 | [20] -0.008

ATP1A1 (UniProt P05023)
inactive: [1] 0.071 | [2] 0.03 | [3] 0.007 | [4] -0.029 | [5] -0.006 | [6] 0.182 | [7] -0.002 | [8] -0.006 | [9] 0.001 | [10] 0.009 | [11] 0.002 | [12] 0.01 | [13] 0.015 | [14] 0.025 | [15] -0.019 | [16] 0.017 | [17] 0.005 | [18] 0.068 | [19] -0.001 | [20] -0.02

AUH (UniProt Q13825)
UniProt Q13825, sequence (Q13825 whole entry, looked up): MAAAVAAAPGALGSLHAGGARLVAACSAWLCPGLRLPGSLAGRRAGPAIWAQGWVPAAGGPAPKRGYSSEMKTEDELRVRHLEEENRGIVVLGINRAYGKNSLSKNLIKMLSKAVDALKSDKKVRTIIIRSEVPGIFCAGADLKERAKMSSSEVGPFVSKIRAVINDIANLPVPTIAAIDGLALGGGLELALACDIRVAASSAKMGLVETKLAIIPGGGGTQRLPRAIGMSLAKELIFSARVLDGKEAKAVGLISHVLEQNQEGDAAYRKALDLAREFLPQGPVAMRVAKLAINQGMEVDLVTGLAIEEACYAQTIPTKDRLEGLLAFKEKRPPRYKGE
inactive: [1] -0.237 | [2] 0.031 | [3] 0.036 | [4] -0.003 | [6] 0.084 | [7] 0.026 | [8] 0.28 | [10] 0.032 | [12] -0.007 | [13] -0.107 | [14] 0.082 | [16] 0.091 | [17] 0.008 | [18] -0.185 | [19] 0.279 | [20] 0.096

ANK2 (UniProt Q01484)
inactive: [1] -0.069 | [2] -0.024 | [3] -0.058 | [4] -0.029 | [6] -0.178 | [7] 0.08 | [8] 0.062 | [9] 0.071 | [11] -0.11 | [12] -0.031 | [13] 0.019 | [14] 0.026 | [16] -0.026 | [17] 0.012 | [18] 0.053 | [19] -0.047 | [20] 0.031
active: [10] 0.423

AARSD1 (UniProt Q9BTE6)
UniProt Q9BTE6, sequence (Q9BTE6 whole entry, looked up): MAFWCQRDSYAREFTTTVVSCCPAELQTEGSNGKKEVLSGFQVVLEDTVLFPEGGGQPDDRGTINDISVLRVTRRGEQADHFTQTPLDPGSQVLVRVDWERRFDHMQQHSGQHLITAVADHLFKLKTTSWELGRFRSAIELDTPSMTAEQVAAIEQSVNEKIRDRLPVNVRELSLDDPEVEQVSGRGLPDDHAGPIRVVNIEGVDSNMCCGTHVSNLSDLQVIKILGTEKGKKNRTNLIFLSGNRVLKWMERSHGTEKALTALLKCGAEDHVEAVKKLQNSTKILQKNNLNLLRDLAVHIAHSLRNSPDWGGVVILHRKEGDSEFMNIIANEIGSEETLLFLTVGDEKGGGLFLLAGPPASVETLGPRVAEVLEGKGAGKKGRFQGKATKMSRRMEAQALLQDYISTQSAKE
inactive: [1] 0.264 | [2] 0.135 | [3] 0.107 | [6] -0.13 | [8] 0.041 | [9] -0.045 | [13] 0.044 | [14] 0.278 | [17] 0.206 | [18] 0.027 | [19] -0.285 | [20] 0.119

AMD1 (UniProt P17707)
UniProt P17707, sequence (P17707 whole entry, looked up): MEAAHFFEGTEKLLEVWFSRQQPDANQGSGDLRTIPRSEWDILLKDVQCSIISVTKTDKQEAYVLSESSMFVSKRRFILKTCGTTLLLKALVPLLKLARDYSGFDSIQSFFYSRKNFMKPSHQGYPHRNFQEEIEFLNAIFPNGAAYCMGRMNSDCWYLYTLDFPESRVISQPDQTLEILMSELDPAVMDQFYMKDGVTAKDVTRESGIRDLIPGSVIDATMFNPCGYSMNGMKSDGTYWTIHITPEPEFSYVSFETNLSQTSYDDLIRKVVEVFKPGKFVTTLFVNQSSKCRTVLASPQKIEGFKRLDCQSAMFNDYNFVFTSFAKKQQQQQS
active: [4] -0.307
inactive: [1] -0.018 | [2] -0.043 | [3] -0.086 | [5] -0.031 | [6] -0.073 | [7] 0.276 | [8] -0.025 | [9] 0.04 | [10] 0.051 | [11] 0.013 | [12] -0.142 | [13] 0.049 | [14] 0.078 | [15] -0.048 | [16] -0.126 | [17] 0.041 | [18] -0.027 | [19] 0.07 | [20] 0.016

ADAM15 (UniProt Q13444)
UniProt Q13444, sequence (Q13444 whole entry, looked up): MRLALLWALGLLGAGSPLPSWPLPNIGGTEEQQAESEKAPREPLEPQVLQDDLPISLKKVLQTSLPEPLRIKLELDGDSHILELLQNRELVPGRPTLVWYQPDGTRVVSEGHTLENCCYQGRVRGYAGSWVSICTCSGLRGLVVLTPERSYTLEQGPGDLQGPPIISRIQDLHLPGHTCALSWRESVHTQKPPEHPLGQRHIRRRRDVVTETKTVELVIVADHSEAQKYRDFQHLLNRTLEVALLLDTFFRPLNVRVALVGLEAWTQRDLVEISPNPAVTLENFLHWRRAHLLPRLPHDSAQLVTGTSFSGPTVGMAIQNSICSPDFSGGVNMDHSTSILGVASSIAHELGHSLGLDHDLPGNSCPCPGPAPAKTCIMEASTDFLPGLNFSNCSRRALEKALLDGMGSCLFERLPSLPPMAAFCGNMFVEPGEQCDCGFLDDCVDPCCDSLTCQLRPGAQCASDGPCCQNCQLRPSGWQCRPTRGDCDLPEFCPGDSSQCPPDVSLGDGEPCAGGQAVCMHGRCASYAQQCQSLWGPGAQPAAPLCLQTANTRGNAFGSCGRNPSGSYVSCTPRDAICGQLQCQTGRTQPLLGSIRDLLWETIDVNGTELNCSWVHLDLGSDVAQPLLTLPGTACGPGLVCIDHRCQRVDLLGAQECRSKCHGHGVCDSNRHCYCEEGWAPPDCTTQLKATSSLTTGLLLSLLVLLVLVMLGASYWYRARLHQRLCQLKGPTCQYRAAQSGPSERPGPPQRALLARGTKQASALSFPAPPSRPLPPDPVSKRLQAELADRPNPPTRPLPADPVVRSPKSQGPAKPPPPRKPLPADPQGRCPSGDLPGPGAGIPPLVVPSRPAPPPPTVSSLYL
inactive: [1] -0.026 | [2] 0.045 | [3] -0.199 | [4] 0.024 | [5] 0.008 | [6] 0.14 | [7] 0.053 | [8] 0.046 | [9] 0.027 | [10] 0.033 | [11] -0.045 | [12] 0.056 | [13] 0 | [14] -0.14 | [15] -0.016 | [16] -0.022 | [17] 0.007 | [19] 0.308 | [20] -0.043

BRIP1 (UniProt Q9BX63)
active: [10] 0.333
inactive: [1] 0.017 | [2] 0.12 | [3] -0.073 | [4] 0.006 | [5] 0.039 | [6] -0.036 | [7] -0.064 | [8] 0.084 | [9] -0.01 | [11] -0.049 | [12] -0.007 | [13] -0.009 | [14] -0.03 | [15] 0.23 | [16] 0.184 | [17] 0.045 | [19] 0.004 | [20] -0.162
